# Results published in PubChem BioAssay (NCATS).
# Records with an inconclusive call do not appear. Calls of active or inactive are those of the source. Calls come from the whole dose curve; as a rule, active = well fitted inhibition curve with a large enough effect; inconclusive = small, poorly fitted or top-dose-only effect; inactive = no such curve, though single readings can be large or run the other way.
# Test: Primary qHTS for small molecule stabilizers of the endoplasmic reticulum resident proteome: Secreted ER Calcium Modulated Protein (SERCaMP) assay (AID 1508630)
# Details: SH-SY5Y GLuc-SERCaMP (Gaussia luciferase released on ER calcium loss) secretion, thapsigargin, luminescence; series mostly up to 38.4 µM
# How it was run: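 GLuc-SERCaMP-expressing SH-SY5Y cells, pretreated 16 h with compound, are challenged with thapsigargin to empty ER calcium stores; after 4 h, coelenterazine is added directly to the medium and luminescence is imaged.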
row,SMILES,outcome
1,CC(=O)N1CCN(c2ccc(OCc3nn(C)c(C)c3-c3cccc4c(CCCOc5cccc6ccccc56)c(C(=O)O)n(Cc5cccnc5)c34)cc2)CC1,inactive
2,O=C(C=CC=Cc1ccc2c(c1)OCO2)N1CCCCC1,inactive
3,C=C1CCC2[C@](C)(CO)C(O)CC[C@]2(C)C1CC=C1C(=O)OCC1O (some centres undefined),inactive
4,CCOC(=O)N1CCN([N+]([O-])=NOc2ccc([N+](=O)[O-])cc2[N+](=O)[O-])CC1,inactive
5,N#CC(=C(N)Sc1ccc(N)cc1)c1ccccc1C(F)(F)F,inactive
6,CC(=CC(=O)Nc1ccccc1C(=O)O)c1ccc2ccccc2c1,inactive
7,CC[C@H](CC[C@@H](C)[C@H]1CC[C@H]2[C@@H]3CC=C4C[C@@H](O)CC[C@]4(C)[C@@H]3CC[C@]12C)C(C)C,inactive
8,COc1ccc(C=Cc2cc(OC)c(OC)c(OC)c2)cc1NC(=O)[C@H](N)CO,inactive
9,C#Cc1cccc(Nc2ncnc3cc(OCCOC)c(OCCO)cc23)c1,inactive
10,C=C[C@@H]1CN2CCC1C[C@H]2[C@H](O)c1ccnc2ccc(OC)cc12 (some centres undefined),inactive
11,Cc1[nH]c(C=C2C(=O)Nc3ccccc32)c(C)c1CCC(=O)O,inactive
12,CC(C)c1cc(C(C)C)c(CC(=O)NS(=O)(=O)Oc2c(C(C)C)cccc2C(C)C)c(C(C)C)c1,inactive
13,CS(=O)(=O)N1CCc2c(-c3cnc(N)nc3)nc(N3CCOCC3)nc21,inactive
14,C[C@]12C=CC(=O)N[C@@H]1CC[C@H]1[C@H]3CC[C@@H](C(=O)Nc4cc(C(F)(F)F)ccc4C(F)(F)F)[C@@]3(C)CC[C@@H]12,inactive
